For 1 sequence, binding signal results are on record in publication PMC7862700, “An all-to-all approach to the identification of sequence-specific readers for epigenetic DNA modifications on cytosine”.

Experiment in all cases: DAPPL (digital affinity profiling via proximity ligation, sequencing); 10 mM Tris-HCl pH 7.5, 50 mM NaCl, 1 mM DTT, 4% glycerol, room temperature, 30 min; GST-TFs on glutathione beads, 16-mer random dsDNA library, 0.1% formaldehyde crosslink after washing; high values mean tight binding
The target in one assay is T1, FEV (Homo sapiens, UniProt Q99581 1-238).
T1 sequence: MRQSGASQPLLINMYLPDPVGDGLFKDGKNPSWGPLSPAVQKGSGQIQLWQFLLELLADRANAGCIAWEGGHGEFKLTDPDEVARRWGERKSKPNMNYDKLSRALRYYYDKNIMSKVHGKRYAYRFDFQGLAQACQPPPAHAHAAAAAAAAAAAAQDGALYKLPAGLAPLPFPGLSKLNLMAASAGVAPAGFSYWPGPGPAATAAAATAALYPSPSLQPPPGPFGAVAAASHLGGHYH
The note with it: protein: recombinant; tags: N-terminal GST; dsDNA, one strand shown. In short, it runs like this:
(§1)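 After expression in yeast as GST fusions, human transcription factors were bound to glutathione beads, DNA-barcoded and mixed with a tag-only sample. The pools were incubated with 200 nmole of a 16-mer random double-stranded DNA library in Tris/NaCl/DTT/glycerol buffer (30 min, room temperature), washed and crosslinked with 0.1% formaldehyde. Proximity ligation with BsaI/T4 ligase ran for 1 h at 37 °C, before PCR amplification and sequencing on an Illumina NextSeq500. Binding signal is a hexamer's read frequency for a factor divided by its frequency for the tag-only sample.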

The next assay concerns the target ETV5 (Homo sapiens, UniProt P41161 1-510). Particulars: protein: recombinant; tags: N-terminal GST; dsDNA, one strand shown. In short, it runs like this:
as §1

Another assay addresses HSF1 (Homo sapiens, UniProt Q00613 1-529). Particulars: protein: recombinant; tags: N-terminal GST; chain copies: 3; dsDNA, one strand shown. In short, it runs like this:
as §1

The next assay concerns the target T2, SPIC (Homo sapiens, UniProt Q8N5J4 1-248).
T2 sequence: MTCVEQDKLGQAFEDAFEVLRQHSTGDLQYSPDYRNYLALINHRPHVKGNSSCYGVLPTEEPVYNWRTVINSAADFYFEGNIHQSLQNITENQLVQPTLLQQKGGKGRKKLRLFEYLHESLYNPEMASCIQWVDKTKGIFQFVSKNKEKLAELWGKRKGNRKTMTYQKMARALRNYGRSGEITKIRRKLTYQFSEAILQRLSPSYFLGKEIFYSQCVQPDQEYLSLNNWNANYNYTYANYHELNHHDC
The note with it: protein: recombinant; tags: N-terminal GST; dsDNA, one strand shown. In short, it runs like this: as §1

The next assay concerns the target ELF4 (Homo sapiens, UniProt Q99607 1-663). Particulars: protein: recombinant; tags: N-terminal GST; dsDNA, one strand shown. In short, it runs like this: as §1
A further assay deals with T3, ELK4 (Homo sapiens, UniProt P28324-2 1-405).
T3 sequence: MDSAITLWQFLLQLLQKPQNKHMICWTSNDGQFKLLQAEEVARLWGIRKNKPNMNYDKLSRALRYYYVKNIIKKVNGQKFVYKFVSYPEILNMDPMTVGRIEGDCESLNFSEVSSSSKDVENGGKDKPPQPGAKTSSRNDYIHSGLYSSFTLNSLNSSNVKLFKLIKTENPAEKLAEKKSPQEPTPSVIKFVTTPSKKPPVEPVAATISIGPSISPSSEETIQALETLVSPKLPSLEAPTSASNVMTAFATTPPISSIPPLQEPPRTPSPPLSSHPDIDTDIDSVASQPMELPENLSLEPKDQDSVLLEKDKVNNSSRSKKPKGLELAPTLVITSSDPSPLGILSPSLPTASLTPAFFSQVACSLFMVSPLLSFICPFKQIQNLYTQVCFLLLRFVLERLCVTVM
Particulars: protein: recombinant; tags: N-terminal GST; dsDNA, one strand shown. In short, it runs like this:
as §1

The target of the next assay is T4, ETV2 (Homo sapiens, UniProt O00321 1-342).
T4 sequence: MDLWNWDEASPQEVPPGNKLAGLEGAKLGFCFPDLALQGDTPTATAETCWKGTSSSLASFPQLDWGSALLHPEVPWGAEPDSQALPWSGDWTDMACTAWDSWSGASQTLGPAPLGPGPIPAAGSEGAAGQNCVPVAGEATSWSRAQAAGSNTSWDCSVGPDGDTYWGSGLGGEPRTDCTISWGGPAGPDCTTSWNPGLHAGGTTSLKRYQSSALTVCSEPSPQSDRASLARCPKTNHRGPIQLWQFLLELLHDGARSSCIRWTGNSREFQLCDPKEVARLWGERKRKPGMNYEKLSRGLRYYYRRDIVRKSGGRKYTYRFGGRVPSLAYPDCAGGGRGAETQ
Particulars: protein: recombinant; tags: N-terminal GST; dsDNA, one strand shown. In short, it runs like this:
as §1

The target of another assay is T5, ELF3 (Homo sapiens, UniProt P78545 1-371).
T5 sequence: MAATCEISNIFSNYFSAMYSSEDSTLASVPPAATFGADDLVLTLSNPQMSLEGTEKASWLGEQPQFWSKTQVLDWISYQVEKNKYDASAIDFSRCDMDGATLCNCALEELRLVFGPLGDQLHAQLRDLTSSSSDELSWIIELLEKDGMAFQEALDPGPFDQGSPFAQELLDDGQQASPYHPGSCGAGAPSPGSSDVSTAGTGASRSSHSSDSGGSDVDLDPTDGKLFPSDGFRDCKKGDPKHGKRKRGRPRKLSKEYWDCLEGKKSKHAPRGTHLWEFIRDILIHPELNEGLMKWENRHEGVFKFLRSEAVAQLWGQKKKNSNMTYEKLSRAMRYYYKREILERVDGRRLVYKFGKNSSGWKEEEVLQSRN
Particulars: protein: recombinant; tags: N-terminal GST; dsDNA, one strand shown. In short, it runs like this:
as §1

The next assay concerns the target CRX (Homo sapiens, UniProt O43186 1-299). The note with it: protein: recombinant; tags: N-terminal GST; dsDNA, one strand shown. In short, it runs like this:
as §1

The target in another assay is ETV1 (Homo sapiens, UniProt P50549 1-477). The note with it: protein: recombinant; tags: N-terminal GST; dsDNA, one strand shown. In short, it runs like this:
as §1

In a further assay the target is T6, ERF (Homo sapiens, UniProt P50548 1-548).
T6 sequence: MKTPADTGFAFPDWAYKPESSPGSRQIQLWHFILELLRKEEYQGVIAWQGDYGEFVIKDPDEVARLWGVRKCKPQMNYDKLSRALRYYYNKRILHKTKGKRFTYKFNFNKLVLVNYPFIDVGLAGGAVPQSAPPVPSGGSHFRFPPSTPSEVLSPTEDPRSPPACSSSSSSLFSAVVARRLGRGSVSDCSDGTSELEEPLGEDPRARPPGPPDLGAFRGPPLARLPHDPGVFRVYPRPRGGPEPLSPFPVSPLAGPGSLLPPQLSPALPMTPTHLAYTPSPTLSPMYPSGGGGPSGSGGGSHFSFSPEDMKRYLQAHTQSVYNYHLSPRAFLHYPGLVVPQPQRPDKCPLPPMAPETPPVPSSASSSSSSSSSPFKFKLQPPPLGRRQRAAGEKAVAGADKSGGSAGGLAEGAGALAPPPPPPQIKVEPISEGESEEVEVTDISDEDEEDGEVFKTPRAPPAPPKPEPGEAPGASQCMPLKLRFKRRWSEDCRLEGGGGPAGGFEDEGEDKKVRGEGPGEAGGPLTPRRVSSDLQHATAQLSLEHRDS
Particulars: protein: recombinant; tags: N-terminal GST; dsDNA, one strand shown. In short, it runs like this: as §1

A further assay deals with T7, ETV3L (Homo sapiens, UniProt Q6ZN32 1-361).
T7 sequence: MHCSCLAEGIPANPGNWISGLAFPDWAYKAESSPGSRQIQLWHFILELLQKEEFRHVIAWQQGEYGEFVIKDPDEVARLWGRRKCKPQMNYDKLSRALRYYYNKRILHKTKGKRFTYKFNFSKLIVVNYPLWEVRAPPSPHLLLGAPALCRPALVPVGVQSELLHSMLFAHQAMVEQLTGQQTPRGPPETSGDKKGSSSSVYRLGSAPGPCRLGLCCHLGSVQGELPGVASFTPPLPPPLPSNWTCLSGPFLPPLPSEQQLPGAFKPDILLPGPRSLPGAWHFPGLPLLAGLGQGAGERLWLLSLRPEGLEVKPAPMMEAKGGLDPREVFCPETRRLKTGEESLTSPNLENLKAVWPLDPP
The note with it: protein: recombinant; tags: N-terminal GST; dsDNA, one strand shown. In short, it runs like this: as §1

The next assay addresses T8, ETS2 (Homo sapiens, UniProt P15036 1-469).
T8 sequence: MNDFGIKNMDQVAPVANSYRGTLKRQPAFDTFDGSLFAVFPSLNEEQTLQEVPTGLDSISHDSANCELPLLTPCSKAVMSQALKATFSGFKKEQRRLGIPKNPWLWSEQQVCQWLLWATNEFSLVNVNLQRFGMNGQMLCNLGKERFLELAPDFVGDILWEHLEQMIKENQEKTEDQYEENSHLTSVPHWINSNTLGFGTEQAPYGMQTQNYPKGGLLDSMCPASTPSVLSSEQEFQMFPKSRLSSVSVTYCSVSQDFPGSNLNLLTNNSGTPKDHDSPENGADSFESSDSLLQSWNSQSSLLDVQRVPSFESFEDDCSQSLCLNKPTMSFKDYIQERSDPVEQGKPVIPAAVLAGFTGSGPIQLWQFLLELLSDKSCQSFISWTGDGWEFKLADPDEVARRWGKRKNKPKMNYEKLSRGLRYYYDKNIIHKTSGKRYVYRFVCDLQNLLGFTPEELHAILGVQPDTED
The note with it: protein: recombinant; tags: N-terminal GST; dsDNA, one strand shown. In short, it runs like this: as §1

A further assay has as its target T9, SPDEF (Homo sapiens, UniProt O95238 1-335).
T9 sequence: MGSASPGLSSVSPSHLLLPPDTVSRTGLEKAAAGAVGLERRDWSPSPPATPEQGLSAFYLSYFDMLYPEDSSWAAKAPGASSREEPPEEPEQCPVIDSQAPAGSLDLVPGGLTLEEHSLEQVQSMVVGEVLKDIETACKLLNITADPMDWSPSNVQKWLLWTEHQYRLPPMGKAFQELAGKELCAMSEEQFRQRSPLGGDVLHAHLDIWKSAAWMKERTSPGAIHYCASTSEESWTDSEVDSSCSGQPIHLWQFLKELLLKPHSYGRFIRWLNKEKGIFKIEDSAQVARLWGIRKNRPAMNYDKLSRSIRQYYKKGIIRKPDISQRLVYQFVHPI
Particulars: protein: recombinant; tags: N-terminal GST; dsDNA, one strand shown. In short, it runs like this:
as §1

A further assay addresses T10, ETV7 (Homo sapiens, UniProt Q9Y603 1-341).
T10 sequence: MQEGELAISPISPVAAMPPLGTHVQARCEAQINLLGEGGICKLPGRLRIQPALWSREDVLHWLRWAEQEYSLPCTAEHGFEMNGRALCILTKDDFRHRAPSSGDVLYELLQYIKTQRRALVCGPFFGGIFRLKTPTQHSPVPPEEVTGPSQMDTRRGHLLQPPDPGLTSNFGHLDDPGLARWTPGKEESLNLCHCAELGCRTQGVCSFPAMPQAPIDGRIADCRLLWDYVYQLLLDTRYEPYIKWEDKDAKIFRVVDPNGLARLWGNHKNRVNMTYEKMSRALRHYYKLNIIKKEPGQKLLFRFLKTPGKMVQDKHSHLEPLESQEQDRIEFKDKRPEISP
The note with it: protein: recombinant; tags: N-terminal GST; dsDNA, one strand shown. In short, it runs like this: as §1

For a further assay, the target named is T11, ELF5 (Homo sapiens, UniProt Q9UKW6-2 1-255).
T11 sequence: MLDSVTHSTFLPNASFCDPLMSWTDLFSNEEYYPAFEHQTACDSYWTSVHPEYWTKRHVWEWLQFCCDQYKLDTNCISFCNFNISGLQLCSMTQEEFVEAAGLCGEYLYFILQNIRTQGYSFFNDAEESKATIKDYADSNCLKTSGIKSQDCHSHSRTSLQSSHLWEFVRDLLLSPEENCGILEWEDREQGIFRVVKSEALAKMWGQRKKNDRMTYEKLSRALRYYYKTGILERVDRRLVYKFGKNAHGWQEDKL
The note with it: protein: recombinant; tags: N-terminal GST; dsDNA, one strand shown. In short, it runs like this:
as §1

A further assay concerns the target T12, ETV3 (Homo sapiens, UniProt P41162-2 1-143).
T12 sequence: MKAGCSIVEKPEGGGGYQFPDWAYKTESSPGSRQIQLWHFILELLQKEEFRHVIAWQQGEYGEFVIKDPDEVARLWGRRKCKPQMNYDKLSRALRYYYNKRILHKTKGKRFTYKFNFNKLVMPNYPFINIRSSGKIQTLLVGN
Particulars: protein: recombinant; tags: N-terminal GST; dsDNA, one strand shown. In short, it runs like this: as §1

Another assay concerns the target ETV6 (Homo sapiens, UniProt P41212 1-452). Particulars: protein: recombinant; tags: N-terminal GST; dsDNA, one strand shown. In short, it runs like this:
as §1

Sequence of CRX (O43186 whole entry): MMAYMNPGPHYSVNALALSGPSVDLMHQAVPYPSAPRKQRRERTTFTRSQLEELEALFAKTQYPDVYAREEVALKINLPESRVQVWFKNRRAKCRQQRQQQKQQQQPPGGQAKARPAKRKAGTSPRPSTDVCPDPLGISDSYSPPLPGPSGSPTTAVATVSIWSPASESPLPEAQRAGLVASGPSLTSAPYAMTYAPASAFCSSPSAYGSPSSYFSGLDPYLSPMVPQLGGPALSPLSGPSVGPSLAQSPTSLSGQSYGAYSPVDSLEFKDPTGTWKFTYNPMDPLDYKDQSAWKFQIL
Sequence of ELF4 (Q99607 whole entry): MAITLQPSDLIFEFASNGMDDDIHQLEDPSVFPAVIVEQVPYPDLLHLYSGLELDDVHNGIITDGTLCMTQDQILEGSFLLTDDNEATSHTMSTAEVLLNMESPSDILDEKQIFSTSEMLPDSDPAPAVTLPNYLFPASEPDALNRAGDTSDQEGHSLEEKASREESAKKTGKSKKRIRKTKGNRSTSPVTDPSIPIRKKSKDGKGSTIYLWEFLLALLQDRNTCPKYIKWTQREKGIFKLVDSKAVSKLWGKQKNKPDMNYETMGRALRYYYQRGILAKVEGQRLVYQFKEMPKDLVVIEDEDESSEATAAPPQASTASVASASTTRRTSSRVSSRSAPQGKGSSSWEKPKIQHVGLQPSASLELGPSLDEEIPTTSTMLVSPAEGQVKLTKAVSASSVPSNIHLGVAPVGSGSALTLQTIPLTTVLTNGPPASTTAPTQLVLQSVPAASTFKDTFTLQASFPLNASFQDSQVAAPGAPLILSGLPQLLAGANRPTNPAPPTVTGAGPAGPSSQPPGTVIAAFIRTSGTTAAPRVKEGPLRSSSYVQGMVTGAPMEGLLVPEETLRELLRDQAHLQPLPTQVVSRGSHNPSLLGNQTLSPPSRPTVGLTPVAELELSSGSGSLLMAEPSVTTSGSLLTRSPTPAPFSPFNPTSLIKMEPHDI
Sequence of ETV5 (P41161 whole entry): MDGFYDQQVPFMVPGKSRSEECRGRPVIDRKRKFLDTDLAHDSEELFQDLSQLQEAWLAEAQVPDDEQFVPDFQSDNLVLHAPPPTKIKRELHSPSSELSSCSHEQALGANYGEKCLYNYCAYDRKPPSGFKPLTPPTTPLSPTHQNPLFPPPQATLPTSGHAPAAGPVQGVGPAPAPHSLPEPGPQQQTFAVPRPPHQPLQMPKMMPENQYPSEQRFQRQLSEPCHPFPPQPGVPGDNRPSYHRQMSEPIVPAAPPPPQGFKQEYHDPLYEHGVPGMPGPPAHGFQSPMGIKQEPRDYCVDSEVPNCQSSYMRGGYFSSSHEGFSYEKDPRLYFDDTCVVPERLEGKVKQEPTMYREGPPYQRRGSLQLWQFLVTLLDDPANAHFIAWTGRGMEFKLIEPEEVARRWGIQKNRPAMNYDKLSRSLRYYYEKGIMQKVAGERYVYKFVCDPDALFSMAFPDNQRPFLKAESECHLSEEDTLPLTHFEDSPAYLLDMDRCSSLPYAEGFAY
Sequence of ETV1 (P50549 whole entry): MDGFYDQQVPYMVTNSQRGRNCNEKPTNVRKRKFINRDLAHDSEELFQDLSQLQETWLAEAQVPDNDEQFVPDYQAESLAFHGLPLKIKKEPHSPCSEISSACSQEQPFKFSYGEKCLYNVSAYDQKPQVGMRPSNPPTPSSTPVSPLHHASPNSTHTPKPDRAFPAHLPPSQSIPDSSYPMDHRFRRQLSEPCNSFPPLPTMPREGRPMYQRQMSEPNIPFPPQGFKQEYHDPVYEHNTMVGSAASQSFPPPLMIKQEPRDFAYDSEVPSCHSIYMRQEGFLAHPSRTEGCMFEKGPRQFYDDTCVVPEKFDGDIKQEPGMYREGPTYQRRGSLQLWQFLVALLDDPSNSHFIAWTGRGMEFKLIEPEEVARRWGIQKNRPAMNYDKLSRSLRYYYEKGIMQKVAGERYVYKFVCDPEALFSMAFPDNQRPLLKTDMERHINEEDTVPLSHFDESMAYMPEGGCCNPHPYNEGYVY
Sequence of ETV6 (P41212 whole entry): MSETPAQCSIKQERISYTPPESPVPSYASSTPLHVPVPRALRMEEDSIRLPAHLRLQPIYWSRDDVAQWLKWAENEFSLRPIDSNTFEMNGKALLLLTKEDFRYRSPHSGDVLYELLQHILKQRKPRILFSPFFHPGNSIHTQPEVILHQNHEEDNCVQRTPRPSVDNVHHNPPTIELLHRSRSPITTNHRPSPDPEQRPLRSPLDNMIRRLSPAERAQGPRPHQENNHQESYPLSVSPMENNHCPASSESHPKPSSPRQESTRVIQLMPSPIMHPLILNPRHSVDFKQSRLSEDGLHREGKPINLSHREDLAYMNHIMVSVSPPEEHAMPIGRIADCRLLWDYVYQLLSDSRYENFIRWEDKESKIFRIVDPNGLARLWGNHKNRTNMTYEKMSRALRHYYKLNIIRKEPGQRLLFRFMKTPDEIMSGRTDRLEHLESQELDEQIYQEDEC
Sequence of HSF1 (Q00613 whole entry): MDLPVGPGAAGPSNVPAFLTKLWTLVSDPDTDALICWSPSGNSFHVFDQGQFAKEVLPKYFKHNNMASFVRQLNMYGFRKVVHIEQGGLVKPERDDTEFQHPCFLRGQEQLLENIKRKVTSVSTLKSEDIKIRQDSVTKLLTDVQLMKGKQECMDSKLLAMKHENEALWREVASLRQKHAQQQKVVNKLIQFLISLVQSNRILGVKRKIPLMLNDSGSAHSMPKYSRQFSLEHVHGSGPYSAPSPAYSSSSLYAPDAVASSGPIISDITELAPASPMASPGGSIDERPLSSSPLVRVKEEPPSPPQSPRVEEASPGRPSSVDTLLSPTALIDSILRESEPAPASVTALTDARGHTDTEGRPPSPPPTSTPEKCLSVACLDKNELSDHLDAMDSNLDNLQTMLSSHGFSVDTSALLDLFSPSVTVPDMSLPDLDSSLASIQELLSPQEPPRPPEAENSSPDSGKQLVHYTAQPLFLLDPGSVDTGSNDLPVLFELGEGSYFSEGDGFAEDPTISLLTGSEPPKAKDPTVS

For the sequence ATTTCT, the binding signal with FEV was 1.43 fold enrichment (6-mer frequency, TF over GST control); with ETV5 it was 1.39 fold enrichment (6-mer frequency, TF over GST control); with HSF1 it was 2.3 fold enrichment (6-mer frequency, TF over GST control); in the assay with SPIC, 1.49 fold enrichment (6-mer frequency, TF over GST control); with ELF4, 1.4 fold enrichment (6-mer frequency, TF over GST control); in the assay with ELK4 it was 1.66 fold enrichment (6-mer frequency, TF over GST control). In addition, the binding signal with ETV2 was 1.4 fold enrichment (6-mer frequency, TF over GST control); in the assay with ELF3, 1.76 fold enrichment (6-mer frequency, TF over GST control); with CRX it was 1.68 fold enrichment (6-mer frequency, TF over GST control); with ETV1, 1.51 fold enrichment (6-mer frequency, TF over GST control); with ERF, 1.35 fold enrichment (6-mer frequency, TF over GST control); in the assay with ETV3L, 1.49 fold enrichment (6-mer frequency, TF over GST control). For the same sequence, the binding signal in the assay with ETS2 was 1.54 fold enrichment (6-mer frequency, TF over GST control); with SPDEF, 1.4 fold enrichment (6-mer frequency, TF over GST control); with ETV7 it was 1.47 fold enrichment (6-mer frequency, TF over GST control); in the assay with ELF5 it was 1.5 fold enrichment (6-mer frequency, TF over GST control); in the assay with ETV3 it was 1.42 fold enrichment (6-mer frequency, TF over GST control); with ETV6, 1.39 fold enrichment (6-mer frequency, TF over GST control).
